# From PubChem
# GLS inh: glutaminase GLS (human) inhibition; Potency, µM (highest dose often 45.5 µM), for the others: at the top dose activity change, negative = inhibition, actives largely listed as inhibitors; AID 624170; O94925; GLS enzymatic activity, qHTS titration; 410,000 tested, 0.21% active; note: potency is the fitted concentration of half-maximal effect
#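 hKGA in 45 mM KH2PO4 (pH 8.2), 0.02% Tween-20 with compound, then 1mM L-Glutamine (stock as added) plus glutamate oxidase/HRP/Amplex red coupling mix. Fluorescence read initially and after 30 min at RT; signal change reflects glutamate formation.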
# PGK inhibitor: inhibitors of T. brucei phosphoglycerate kinase. Potency, µM (series often up to 57.5 µM), inactives show top-dose activity change, negative = inhibition, hits mostly inhibitors. AID 602233. P07378. 380,000 tested, 0.043% active. PGK/GAPDH coupled, Kinase-Glo luminescence, 60 min; note: potency is the fitted concentration of half-maximal effect; nearly all actives have a fitted effect of over 60% in size
# Target sequence (P07378 whole entry, looked up): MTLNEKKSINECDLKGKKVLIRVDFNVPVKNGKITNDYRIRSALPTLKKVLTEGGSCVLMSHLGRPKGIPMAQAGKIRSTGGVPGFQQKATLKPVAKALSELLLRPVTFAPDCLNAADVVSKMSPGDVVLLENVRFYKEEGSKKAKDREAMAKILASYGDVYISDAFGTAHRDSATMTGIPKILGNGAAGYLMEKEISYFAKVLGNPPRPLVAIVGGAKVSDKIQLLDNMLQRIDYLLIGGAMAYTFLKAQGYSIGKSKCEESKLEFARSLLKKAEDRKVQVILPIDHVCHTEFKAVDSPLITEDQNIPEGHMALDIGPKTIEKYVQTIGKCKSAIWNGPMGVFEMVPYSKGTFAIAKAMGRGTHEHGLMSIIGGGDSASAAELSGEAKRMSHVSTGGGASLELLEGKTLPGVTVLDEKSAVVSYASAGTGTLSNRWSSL
#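 Recombinant glycosomal PGK reaction used 1,3-bisphosphoglycerate generated in-well by GAPDH (100nM final) in 100mM TEA pH 7.6, 5mM MgCl2, 0.01% Tween-20. After 60 minutes at room temperature, ATP was read by Kinase-Glo Plus luminescence end-point.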
# USP1-UAF1 inh: USP1/UAF1 (human) deubiquitinase inhibition. O94782. recombinant USP1/UAF1, Ub-Rhodamine cleavage fluorescence. Potency, µM (top dose mostly 57.1 µM), for inactives: at the highest dose activity change, negative = inhibition, actives largely listed as inhibitors. 390,000 tested, 0.23% active; note: potency is the fitted concentration of half-maximal effect; nearly all actives have a fitted effect of over 60% in size
#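 Step one: compound is pinned into 1nM USP1/UAF1 in HEPES pH 7.8 buffer with TCEP. Step two: 15 min room-temperature incubation. Step three: Ub-Rho (150nM final) starts cleavage, tracked by fluorescence over six one-minute reads.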
# PI4K2A inh: PI4K2A (human) kinase inhibition; purified PI4K2A, ADP-Glo luminescence, 1 h; hits give low values; Q9BTU6; activity change, negative = inhibition, % at 76.9 µM; 420,000 tested, 0.13% active; in the data active = activity change below about -50%; inconclusive = mostly about -30% to -49%;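 note: -100% = wells without enzyme as full effect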
#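 ADP-Glo luminescence measured ADP generated by PI4K2A enzyme (4 ug/mL before mixing) with 1.2 mM PI substrate (pre-mix) and 300 microM ATP (pre-mix). Tris pH7.5 buffer with MgCl2, Triton X-100; 1 h reaction at ambient temperature.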
# An asterisk follows results filed as active; i = inactive; ? = inconclusive; · = no result given; ! = a repeat was not active. The list is not random: actives were taken first. Their share in the collection is about 0.53%. Unless noted, calls come from the whole dose curve; as a rule, active = well fitted curve in the direction sought with a large enough effect; inconclusive = small, poorly fitted or top-dose-only effect, or another doubt; inactive = no such curve, though single readings can be large; an effect the other way counts as inactive or inconclusive. Unless noted, % is set by controls: 0 for no effect and ±100 for the full control effect.
SMILES,GLS inh,PGK inhibitor,USP1-UAF1 inh,PI4K2A inh
CO[C@]1(NC(=O)Cc2cccs2)C(=O)N2C(C(=O)O)=CC(COC(N)=O)S[C@H]21 (stereo partly specified),-25%,·,·,·
CCOC(=O)C1=C(C)OC(N)=C(C(=O)OCC)C1c1ccncc1 (stereo unspecified),-6%,i,-5%,-11
CCOC(=O)C(O)c1ccccc1 (stereo unspecified),·,·,·,-2
COc1ccc(-c2nc3scc(CCNS(=O)(=O)c4ccc(Oc5ccccc5)cc4)n3n2)cc1OC,-11%,2%,-23%,0
COc1ccc(NC2=C(NCCO)C(=O)c3ccccc3C2=O)cc1,26%,-8%,25µM*,?
CC(C)(C)c1ccc(-c2nnc(SCC(=O)Nc3ccc(S(=O)(=O)Nc4nccs4)cc3)n2Cc2ccco2)cc1,·,·,·,-56*
CN1C2CCC1/C(=C/c1cccn1C)C(=O)/C2=C\c1cccn1C,-21%,-4%,28µM*,-3
Nc1ccc2c3c(cccc13)C(=O)N(c1ccccc1)C2=O,3%,-5%,?,4
CC(=O)SCC(CC(=O)c1ccc(C)cc1)C(=O)O (stereo unspecified),2%,·,·,4
CCN(CC)c1ccc(/C=C(/C#N)C(=O)NC(C)C)o1,4%,5%,25µM*,3
CCOC(=O)C1CCN(c2ccc(-c3cccs3)nn2)CC1,3%,?,-7%,-69*
N#C/C(=C\c1ccc(C(=O)O)cc1)c1ccccn1,39%,-19%,-5%,-65*
COc1ccc(OC)c(NC(=O)O[C@@H]2CC[C@@]34CCCN3C(=O)CCC[C@H]4C2)c1,·,·,·,-3
COC(=O)c1ccc2c(C3(c4c[nH]c5ccccc45)CCN(C(=O)OC(C)(C)C)CC3)c[nH]c2c1,·,·,·,2
Cc1ccc(S(=O)(=O)/N=C2\C=C(NS(=O)(=O)c3ccccc3)C(=O)c3ccccc32)cc1,-5%,-19%,18µM*,?
CN1C(=O)c2cc(NC(=O)Nc3ccccc3F)ccc2OC[C@H]2O[C@@H](CC(=O)NCc3ccc(-c4ccccc4)cc3)CC[C@@H]21,·,·,·,0
Cn1c(N2CCC(C(N)=O)CC2)nc2c1c(=O)n(Cc1ccc(Br)cc1)c(=O)n2C,13µM*,-5%,-4%,-3
CC(C)C[C@@H](CNCC(=O)[C@H](Cc1c[nH]c2ccccc12)NC(=O)c1[nH]cnc1C(=O)N[C@H](CN)CC(C)C)NC(=O)c1nc[nH]c1C(=O)N[C@@H](CC(=O)O)C(=O)O,8.9µM*,1%,-19%,-6
COc1ccc(-c2ncncc2-c2csc(C)n2)c(O)c1OC,23%,-7%,-1%,-13
CCOc1ccc(/C=C2\CCc3ccccc3C2=O)cc1,3%,?,-14%,?
Cc1ccc2c(Br)cc(Br)c(O)c2n1,0%,·,·,-4
Nc1ccc2c(c1)C(=O)C(=O)c1ccccc1-2,-5%,?,1.3µM*,?
CCN1C(=O)S/C(=C\c2ccc(N3CCOCC3)cc2C)C1=O,7%,-4%,-21%,4
O=C(c1cc(O)c(O)c(O)c1)c1ccc(O)c(O)c1O,·,·,·,-8
Cc1ccc(/C=C2\Oc3c(ccc(O)c3CN3CCN(CCO)CC3)C2=O)cc1,2%,0%,?,-2
SMILES,GLS inh,PGK inhibitor,USP1-UAF1 inh,PI4K2A inh
O=C1Nc2ccccc2CCc2ccccc21,-2%,i,-13%,-2
COc1ccc(N(C)C(=O)Nc2ccc3nsnc3c2)cc1,-1%,-2%,-18%,1
COc1ccc(-c2nc(SCC(=O)c3ccc(OC)c(Br)c3)n[nH]2)cc1,0%,-1%,-12%,0
COc1cc(/C=C2/C(=O)CNC2=O)ccc1O,21%,-3%,-18%,-4
CC1Oc2ccccc2N(CC(=O)N(Cc2ccccc2)Cc2ccccn2)C1=O (stereo unspecified),4%,-7%,-10%,-71*
CSC1CCCCC1(O)CSc1nc2ccccc2o1 (stereo unspecified),13µM*,-9%,-21%,-1
CSC1=NSC2=NC(=O)/C(=C/c3coc4ccc(O)cc4c3=O)C(=N)N12,-24%,?,22µM*,-4
CCOC(=O)Cc1nnc(Nc2ccc(C)cc2)c2ccccc12,29%,-10%,5%,-75*
CCN(CC)c1ccc(/C=C(\C#N)c2ccccn2)cc1,-2%,i,?,-9
O=C(O)c1cccc(-c2ccc(/C=c3/sc4nc5ccccc5n4c3=O)o2)c1,13µM*,?,?,-1
Cc1cc(C)c(S(=O)(=O)/N=C2\C=C(NS(=O)(=O)c3ccccc3)C(=O)c3ccccc32)c(C)c1,-8%,-1%,?,-17
O=C(O)c1cc(S(=O)(=O)Nc2ccc3oc(=O)sc3c2)ccc1O,11%,-10%,2%,-68*
CC1=C/C(=C(\c2cc(C)c(O)c(Br)c2)c2ccccc2S(=O)(=O)O)C=C(Br)C1=O,?,?,?,-69*
COc1ccc(-c2cc(C(F)F)n3ncc(C(=O)Nc4c(C)n(C)n(-c5ccccc5)c4=O)c3n2)cc1,7%,i,-15%,0
Clc1ccc([C@H]2OC[C@@]3(CNCC4CC4)CS[C@H](c4ccc(Cl)cc4)N23)cc1,·,·,·,1
O=C(NN1C(=O)/C(=C/C=C/c2ccco2)SC1=S)c1ccncc1,7.9µM*,14µM*,?,?
CCOC(=O)C1=C(C)OC2(O)c3ccccc3C(=O)C12O (stereo unspecified),18%,-9%,13µM*,-52*
CCOc1ccc(Nc2cc(=O)[nH]c(=O)[nH]2)cc1,20%,-7%,-22%,-2
NNC(=O)c1ccc2nc(-c3ccc(Br)cc3)cn2c1,?,-7%,-18%,-14
CN(C)CCNc1ccc2nnn3c4ccc(O)cc4c(=O)c1c23,12%,i,-9%,-18
CC(C)C(C(=O)O)N1C(=O)/C(=C/C=C/c2ccco2)SC1=S (stereo unspecified),?,8.9µM*,?,-30
Oc1ccc(/C=N/n2c(-c3ccccc3)n[nH]c2=S)cc1,16µM*,-3%,-20%,-5
CN(C)CCOC1=Cc2ccccc2Sc2ccc(Cl)cc21,2%,·,·,-1
N#C/C(=C/c1ccc(N2CCCCC2)o1)C(=O)Nc1ccc(Cl)cc1,0%,21%,28µM*,1
Cc1nn(-c2cccc(Cl)c2)c2c1C(c1cccnc1)C(C#N)=C(N)O2 (stereo unspecified),-20%,-4%,-8%,-51*
CCc1ccccc1NC(=O)c1cccc(NC(=O)/C=C/c2ccco2)c1,0%,-2%,-9%,1
c1ccc(Sc2ccccn2)cc1,26%,i,9%,1
CC(CCc1ccccc1)NC(=O)CN1CCN(c2ccc(O)cc2)CC1 (stereo unspecified),10µM*,-10%,-18%,5
O=C1NC(=S)S/C1=C\c1ccc(SCc2ccco2)o1,11µM*,14µM*,?,-28
